This is an account of results in PubChem BioAssay AID771 (SRMLSC, 2007).

The assay in a line: HT29 colon tumor cell growth inhibition, primary screen, imaging, high content imaging, 48 h, CellTiter-Glo (AID 771).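 For condensed nuclei: condensed means Hoechst nuclear area under control median minus 1.5 SD.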 The conditions noted are these: HCS imaging cell count, at 10 µM, stronger effect = higher value; for condensed nuclei: measured here: percent cells with condensed nuclei.
Where [1] appears, read: measured here: ATP CellTiter-Glo viability inhibition.

Out of some 3,300 compounds screened, about 55 (2%) were called active.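 Rule for the calls: active = growth inhibition above 90%, meaning viable cell count by imaging cut by more than 90% versus vehicle controls; inactive = growth inhibition below 90%.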 Shown is part of a subset that was picked to be rich in actives.

As to `COc1ccc(C(C)=O)cc1CSCCC(=O)O`, the growth inhibition was -39.8% (inactive) and the condensed nuclei came to 1.66%. Also, the growth inhibition under setting [1] was -10.3%.

Turning to `c1ccc2c(c1)[nH]c1c(N3CCN(C4CCCCC4)CC3)ncnc12`, the growth inhibition was 58.7% (inactive) and the condensed nuclei came to 3.08%. In addition, the growth inhibition under setting [1] was 2.53%.

Regarding `COc1cccc(NC(=O)CSC2=C(C#N)C(c3ccco3)C3=C(CCCC3=O)N2)c1` (stereo not given), the growth inhibition was 61% (inactive) and the condensed nuclei came to 1.16%. Besides, the growth inhibition under setting [1] is 34.8%.

Regarding `C[C@]12CC[C@@H]3c4ccc(OC(=O)c5ccccc5)cc4CC[C@H]3[C@@H]1CC[C@@H]2O`, the growth inhibition is 90.5% (active) and the condensed nuclei is 22.1%.

On to `CCCc1nnc(NC(=O)c2c(O)c3c([nH]c2=O)CCCC3)s1`, for which the growth inhibition is -9.28% (inactive) and the condensed nuclei was 7.28%. For the same compound, the growth inhibition under setting [1] is -32.6%.

As to `Cc1ccc(NC(=O)c2cc(N3CCOCC3)nc3ccccc23)cc1`, the growth inhibition was 52% (inactive) and the condensed nuclei came out at 7.65%. Moreover, the growth inhibition under setting [1] was 31.6%.

For `CC1CN(C2CCN(C(=O)c3ccccc3Cl)CC2)CC(C)O1` (stereo not given), the growth inhibition was -18.6% (inactive) and the condensed nuclei is 4.01%. Also, the growth inhibition under setting [1] was -39.5%.

For the compound `CCOC(=O)C1=C(c2ccccc2)NC(SCC(=O)Nc2ccccc2C)=C(C#N)C1c1ccco1` (stereo not given), the growth inhibition was 91% (active) and the condensed nuclei came to 11%. For the same compound, the growth inhibition under setting [1] was 75.3%.

On to `CNCCC=C1c2ccccc2CCc2ccccc21`, for which the growth inhibition was 97.6% (active) and the condensed nuclei was found to be 32.9%.

Take `Cc1cc(C)nc(NC2=NCC(=O)N2c2cccc(Cl)c2)n1`: the growth inhibition was 27.2% (inactive) and the condensed nuclei came out at 3.28%. The growth inhibition under setting [1] was -9.73%.

For `CCOc1ccc(Cn2c(O)cc(=O)[nH]c2=O)cc1`, the growth inhibition is -7.52% (inactive) and the condensed nuclei is 1.27%. For the same compound, the growth inhibition under setting [1] came out at -20.8%.

Regarding `CCOC(=O)C1=C(C)N=C2SC(C)C(=O)N2C1c1ccc(OC(C)=O)c(OC)c1` (stereo not given), the growth inhibition is 42.7% (inactive) and the condensed nuclei was 1.51%. Further, under setting [1], the growth inhibition is 12.7%.

Take `COc1cc(-c2nn3c(-c4cccnc4)nnc3s2)cc(OC)c1OC`: the growth inhibition was -10.1% (inactive) and the condensed nuclei worked out at 3%. Also, the growth inhibition under setting [1] was -33.4%.

Regarding `CCSC1=C(C#N)C(c2cccs2)C(C(=O)OC)=C(C)N1` (stereo not given), the growth inhibition is -14.9% (inactive) and the condensed nuclei was determined as 2.41%. The growth inhibition under setting [1] is -4.48%.

Regarding `N#CC1(c2ccccc2)CCC(=NO)CC1` (stereo not given), the growth inhibition was -54.8% (inactive) and the condensed nuclei stood at 1.75%. Under setting [1], the growth inhibition stood at -7.61%.

Consider `COC(=O)c1[nH]c(C)c(/C(O)=C2\C(=O)C(=O)N(CCN3CCOCC3)C2c2ccccc2OC)c1C` (stereo not given), for which the growth inhibition was 15.6% (inactive) and the condensed nuclei was found to be 1.6%. Under setting [1], the growth inhibition is 7.04%.

For `C=CCNc1nc(NCc2ccccc2)c(C#N)c2c1CN(C)CC2`, the growth inhibition was 95.6% (active) and the condensed nuclei came out at 12.5%. Moreover, under setting [1], the growth inhibition is 82.7%.

Consider `CCOc1ccc2nc(SCC(=O)Nc3ncccn3)[nH]c2c1`, for which the growth inhibition was -11.5% (inactive) and the condensed nuclei worked out at 3.9%. In addition, the growth inhibition under setting [1] is 0%.

On to `CCOc1ccc(C2C(C(=O)c3ccc(C)o3)=C(O)C(=O)N2CCCN(CC)CC)cc1` (stereo not given), for which the growth inhibition is 17% (inactive) and the condensed nuclei was 1.26%. The growth inhibition under setting [1] was 0.35%.
